Reference: the supplement of paper PMC10646978
± gives the standard deviation.

Columns and labels:
Conditions in all cases: modulator concentration 10 µM
[1] = system: RAW-Dual (murine macrophage reporter line); test: NF-kB reporter (SEAP) activity fold change vs agonist alone; higher = enhanced NF-kB activity
In short: (§1)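 RAW-Dual murine macrophage reporter cells were plated at 50 000 per well in 384-well plates, pin-transferred compound to 10 μM final, and pre-incubated for 1 hour at 37 °C before a PRR agonist was added and the cells incubated overnight. NF-κB activity was read from supernatant SEAP with QUANTI-Blue at 620 nm absorbance, and IRF activity from Lucia luciferase with QUANTI-Luc by luminescence. Each signal was expressed as fold change by dividing by the mean agonist-only control on the same plate. Two replicate plates were averaged, with errors obtained by propagation.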

[2] = system: RAW-Dual (murine macrophage reporter line); test: IRF reporter (Lucia luciferase) activity fold change vs agonist alone; higher = enhanced IRF activity
In short: as §1

[3] = system: RAW-Dual (murine macrophage reporter line); test: viability score (confluency relative to resting cells, overnight) (fraction); higher = more viable, active = viable (0.7 or more)
In short: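 Compound was added at a final 10 μM to RAW-Dual macrophages in 384-well plates and left overnight. Confluency was imaged with IncuCyte, and two masks were generated in IncuCyte software over all imaged wells. Each viability score is confluency relative to resting cells, and a compound met the cutoff only when both masks were above 70% of resting cells.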

[4] = agonist: CpG ODN 1826 0.5 ug/mL

SMILES | NF-kB reporter [1, 4] | NF-kB reporter ([1]; agonist: LPS 0.1 ug/mL) | NF-kB reporter ([1]; agonist: MPLA […]) | IRF reporter ([2]; agonist: 3'3'-cGAMP 10 ug/mL) | IRF reporter ([2]; agonist: LPS 0.1 ug/mL) | IRF reporter ([2]; agonist: MPLA […]) | viability score [3]
O=C(c1ccc(Cl)cc1)c1ccc(N2CCCCC2)c([N+](=O)[O-])c1 | 1 ± 0.17 | 1.11 ± 0.15 | 1.01 ± 0.097 | 0.957 ± 0.064 | 1.27 ± 0.27 | 1.33 ± 0.27 | 0.998 (active)
FC(F)(F)c1ccc(CNc2ccc(Cc3c[nH]c4ncc(Cl)cc34)cn2)cn1 | 0.154 ± 0.011 | 0.281 ± 0.028 | 0.378 ± 0.02 | 0.0391 ± 0.0019 | 0.335 ± 0.13 | 0.202 ± 0.083 | 0.978 (active)
Cl.O=C1NCC2(CCN(CCc3ccccc3)CC2)O1 | 0.582 ± 0.028 | 0.641 ± 0.054 | 0.798 ± 0.082 | 0.672 ± 0.042 | 1.54 ± 0.26 | 1.78 ± 0.51 | 0.816 (active)
CC(C)(C)C1(O)CC(C(F)(F)F)=NN1C(=O)c1cccc([N+](=O)[O-])c1 (configuration not stated) | 0.62 ± 0.091 | 1.08 ± 0.062 | 0.873 ± 0.052 | 1.01 ± 0.025 | 1.48 ± 0.27 | 1.01 ± 0.22 | 0.974 (active)
CC1=NN(c2ccc(C(=O)O)cc2)C(=O)C1=Cc1ccc(-c2cc(C)c(C)cc2[N+](=O)[O-])o1 | 0.951 ± 0.057 | 0.969 ± 0.076 | 0.947 ± 0.073 | 1 ± 0.066 | 0.976 ± 0.07 | 0.92 ± 0.23 | 0.997 (active)
CCOC(=O)N(CC(=O)OC)CP(=O)(O)C(Cc1ccccc1)C(=O)O (configuration not stated) | 0.988 ± 0.058 | 1.02 ± 0.07 | 0.969 ± 0.069 | 1.03 ± 0.045 | 1.41 ± 0.21 | 1.07 ± 0.095 | 1 (active)
c1ccc2oc(SCCCCSc3nc4ccccc4o3)nc2c1 | 0.959 ± 0.15 | 1.06 ± 0.11 | 0.949 ± 0.089 | 0.821 ± 0.037 | 1.2 ± 0.12 | 1.4 ± 0.15 | 1 (active)
c1ccc(-n2nnnc2SCc2ccc3c(c2)OCO3)cc1 | 1.1 ± 0.096 | 1.22 ± 0.14 | 1.46 ± 0.096 | 0.785 ± 0.029 | 0.988 ± 0.11 | 1.13 ± 0.25 | 0.998 (active)
CC(C(=O)O)c1ccc(CC2CCCC2=O)cc1 (configuration not stated) | 0.81 ± 0.11 | 1.03 ± 0.26 | 0.906 ± 0.066 | 0.916 ± 0.042 | 1.19 ± 0.18 | 1.25 ± 0.27 | 1 (active)
CCCOc1cccc(C(=O)Nc2cccc(S(N)(=O)=O)c2)c1 | 1.11 ± 0.13 | 0.97 ± 0.057 | 0.945 ± 0.058 | 0.918 ± 0.039 | 1.39 ± 0.14 | 1.05 ± 0.27 | 1 (active)
COc1ccc(C2CC(=O)c3c(O)cc(O)cc3O2)cc1O (configuration not stated) | 1.43 ± 0.35 | 1.14 ± 0.064 | 1.15 ± 0.073 | 0.845 ± 0.028 | 1.14 ± 0.21 | 1.1 ± 0.1 | 1 (active)
O.S=c1nc[nH]c2nc[nH]c12 | 0.844 ± 0.037 | 0.902 ± 0.1 | 0.989 ± 0.11 | 0.768 ± 0.035 | 1.23 ± 0.28 | 1.36 ± 0.57 | 0.994 (active)
CCCCOc1ccc(S(=O)(=O)NCCCn2ccnc2)cc1 | 0.946 ± 0.078 | 1.18 ± 0.089 | 1.21 ± 0.071 | 1.07 ± 0.038 | 1.84 ± 0.13 | 1.58 ± 0.2 | 0.987 (active)
COc1cccc2c1C(=O)c1c(O)c3c(c(O)c1C2=O)C[C@@](O)(C(C)=O)C[C@@H]3O[C@H]1C[C@H](N)[C@H](O)[C@H](C)O1 [Prestw-487] | 0.0705 ± 0.0054 | 0.0667 ± 0.019 | 0.095 ± 0.0092 | 0.0214 ± 0.0026 | 0.024 ± 0.0063 | 0.0245 ± 0.0067 | 0.325 (inactive)
Nc1ccn([C@H]2CC[C@@H](CO)O2)c(=O)n1 | 1.05 ± 0.13 | 1.1 ± 0.081 | 1.02 ± 0.09 | 1.03 ± 0.088 | 0.976 ± 0.06 | 1.02 ± 0.081 | 0.995 (active)
CCOc1ccccc1OCCOCCOc1ccc(Br)cc1Cl | 0.905 ± 0.051 | 0.9 ± 0.13 | 1.22 ± 0.044 | 0.876 ± 0.034 | 0.979 ± 0.088 | 1.02 ± 0.12 | 0.992 (active)
COc1ccc(C(=O)C=Cc2cc(OC)c(OC)cc2OC)c(OC)c1 | 0.958 ± 0.24 | 0.902 ± 0.13 | 0.839 ± 0.067 | 0.506 ± 0.013 | 1.15 ± 0.16 | 1.06 ± 0.17 | 1 (active)
COC(=O)C1=COC(OC2OC(CO)C(O)C(O)C2O)C2C1CC(O)C2C (configuration not stated) | 1.04 ± 0.081 | 0.974 ± 0.099 | 0.994 ± 0.033 | 0.976 ± 0.063 | 0.946 ± 0.13 | 0.951 ± 0.24 | 0.998 (active)

SMILES | NF-kB reporter [1, 4] | NF-kB reporter ([1]; agonist: LPS 0.1 ug/mL) | NF-kB reporter ([1]; agonist: MPLA […]) | IRF reporter ([2]; agonist: 3'3'-cGAMP 10 ug/mL) | IRF reporter ([2]; agonist: LPS 0.1 ug/mL) | IRF reporter ([2]; agonist: MPLA […]) | viability score [3]
Cc1nonc1OC(C)CNc1ccc([N+](=O)[O-])cc1 (configuration not stated) | 0.989 ± 0.078 | 1.01 ± 0.083 | 1.14 ± 0.089 | 0.84 ± 0.11 | 0.995 ± 0.1 | 0.843 ± 0.15 | 0.998 (active)
O=C(Nc1ccc(F)c([N+](=O)[O-])c1)c1cccs1 | 1.07 ± 0.072 | 1.2 ± 0.098 | 1.11 ± 0.067 | 0.964 ± 0.037 | 1.61 ± 0.14 | 1.37 ± 0.13 | 0.975 (active)
CNCC[C@H](Oc1cccc2ccccc12)c1cccs1.Cl | 0.377 ± 0.037 | 0.925 ± 0.1 | 1.29 ± 0.069 | 1.41 ± 0.1 | 1.16 ± 0.18 | 1.24 ± 0.31 | 0.323 (inactive)
Cc1ccc(C(=O)c2cc(O)c(O)c([N+](=O)[O-])c2)cc1 | 0.889 ± 0.078 | 1.09 ± 0.056 | 1.07 ± 0.049 | 0.871 ± 0.048 | 0.917 ± 0.081 | 0.946 ± 0.075 | 0.995 (active)
C1N2CN3CN1CN(C2)C3 | 1.07 ± 0.085 | 1.04 ± 0.054 | 1.03 ± 0.033 | 0.961 ± 0.055 | 0.958 ± 0.092 | 0.949 ± 0.076 | 1 (active)
COC(=O)C1=CN(CC2CCCO2)C=C(C(=O)OC)C1c1ccccc1OC (configuration not stated) | 0.826 ± 0.066 | 0.849 ± 0.059 | 1.3 ± 0.37 | 0.996 ± 0.059 | 1.34 ± 0.094 | 1.41 ± 0.16 | 1.02 (active)
CC(=O)N1CC(c2ccc(OC(C)C)cc2)CC1=O (configuration not stated) | 1.07 ± 0.23 | 1.04 ± 0.084 | 0.961 ± 0.088 | 1.05 ± 0.03 | 1.22 ± 0.15 | 1.36 ± 0.16 | 0.999 (active)
COC(=O)CCc1ccc(OCC(O)CNC(C)C)cc1 (configuration not stated) [Prestw-1137] | 1.06 ± 0.087 | 1.06 ± 0.084 | 1.02 ± 0.081 | 0.951 ± 0.043 | 0.911 ± 0.067 | 0.827 ± 0.11 | 1 (active)
C=CCNC(N)=S | 1.37 ± 0.2 | 1 ± 0.32 | 0.931 ± 0.077 | 0.898 ± 0.027 | 1.06 ± 0.4 | 0.986 ± 0.17 | 1.01 (active)
CC1=C(C(=O)Nc2cccc(C)n2)C(c2cccs2)C2=C(CC(C)(C)CC2=O)N1 (configuration not stated) | 1.03 ± 0.18 | 1.09 ± 0.14 | 0.869 ± 0.069 | 0.913 ± 0.027 | 1.2 ± 0.12 | 1.25 ± 0.16 | 1 (active)
O=C(Nc1ccc(S(=O)(=O)N2CCOCC2)cc1)c1ccc(Br)s1 | 1.14 ± 0.13 | 1.02 ± 0.092 | 1.01 ± 0.029 | 0.521 ± 0.021 | 1.05 ± 0.065 | 1.12 ± 0.12 | 0.995 (active)
CCN(CC)CC#CCOC(=O)C(O)(c1ccccc1)C1CCCCC1 (configuration not stated) | 0.65 ± 0.059 | 1.2 ± 0.094 | 1.18 ± 0.053 | 0.92 ± 0.062 | 1.67 ± 0.11 | 1.3 ± 0.32 | 0.293 (inactive)
Nc1ncnc2c1ncn2C1OC(CO)C(O)C1O (configuration not stated) | 0.951 ± 0.078 | 0.93 ± 0.079 | 1.29 ± 0.13 | 1.15 ± 0.043 | 1.2 ± 0.22 | 1.23 ± 0.27 | 1.04 (active)
CC(=O)NC(CS)C(=O)O (configuration not stated) | 0.957 ± 0.074 | 0.934 ± 0.068 | 0.96 ± 0.09 | 0.946 ± 0.035 | 1.08 ± 0.18 | 1.08 ± 0.18 | 1.03 (active)
COc1ccc(-n2nc(C(N)=O)c3c2C(=O)N(c2ccc(N4CCCCC4=O)cc2)CC3)cc1 | 0.793 ± 0.076 | 0.859 ± 0.052 | 1.12 ± 0.12 | 0.994 ± 0.046 | 1.19 ± 0.073 | 1.33 ± 0.11 | 1.01 (active)
Clc1ccc2c(c1)C(N1CCNCC1)=Nc1ccccc1O2 | 0.996 ± 0.26 | 1.02 ± 0.066 | 0.969 ± 0.07 | 0.893 ± 0.03 | 1.2 ± 0.25 | 1.28 ± 0.13 | 0.637 (inactive)
CSCCC(NC(C)=O)C(=O)NC1CCN(c2nc(C)nc3c2CCCC3)CC1 (configuration not stated) | 0.836 ± 0.061 | 1.06 ± 0.086 | 0.896 ± 0.048 | 0.957 ± 0.073 | 1.29 ± 0.18 | 1.17 ± 0.16 | 0.999 (active)
O=C(CN(CCc1ccccc1)S(=O)(=O)c1ccc(Cl)cc1)NCc1ccccn1 | 0.824 ± 0.065 | 0.95 ± 0.049 | 0.987 ± 0.092 | 0.741 ± 0.035 | 1.45 ± 0.084 | 1.49 ± 0.16 | 1.02 (active)
